{"source": "PubChem BioAssay AID1259422", "about": "(The Scripps Research Institute Molecular Screening Center, 2018)", "note": "About 9,300 (1.5%) of roughly 640,000 compounds were called active. Rule as the data show it: active = inhibition above about 32%; inactive = the rest. For the sample, actives were picked, then their nearest neighbours and some compounds at random.", "data": [{"experiment": "TEAD-YAP interaction inhibition, primary screen, TEAD-YAP interaction inhibitor project, luminescence, HEK-TIYL cells (AID 1259422);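 also: 0% = median of test compound wells and 100% = reference inhibitor wells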", "conditions": "TEAD-Gal4/YAP UAS-luciferase luminescence, at 9.12 µM, stronger effect = higher value", "values": [{"smiles": "O=C(CO/N=C/c1ccccc1)N=Nc1c(O)[nH]c2ccccc12", "inhibition": "5.66% (inactive)"}, {"smiles": "Cc1cc(C)nc(SCC(=O)Nc2cc(C(=O)O)cc([N+](=O)[O-])c2)n1", "inhibition": "-2.98% (inactive)"}, {"smiles": "CC(=O)Oc1ccc2occ(C(=O)c3cc4ccccc4o3)c2c1", "inhibition": "53.6% (active)"}, {"smiles": "O=C1/C(=C/c2cccnc2)Oc2cc(OC(=O)C3CC3)ccc21", "inhibition": "33.5% (active)"}, {"smiles": "O=C(c1ccco1)N1CCN(c2nccn3c(-c4cccc(O)c4)cnc23)CC1", "inhibition": "-3.76% (inactive)"}, {"smiles": "O=C(O)c1cccc(-c2cnc3ccc(NCc4ccc(F)cc4)nn23)c1", "inhibition": "-7.03% (inactive)"}, {"smiles": "COc1cccc(Nc2nc(-c3cc4cccc(OC)c4oc3=O)cs2)c1", "inhibition": "-12.4% (inactive)"}, {"smiles": "O=C(N/N=C/c1ccc(O)c([N+](=O)[O-])c1)c1ccc2c(c1)OCO2", "inhibition": "-20.5% (inactive)"}, {"smiles": "CC(=O)N(c1cccc(C)c1)C1SC(=O)N(c2cccc(C)c2)C1=O", "note": "(stereo not given)", "inhibition": "3.53% (inactive)"}, {"smiles": "N#CC(C#N)=Cc1ccc(N2CCN(Cc3ccccc3)CC2)c([N+](=O)[O-])c1", "inhibition": "4.11% (inactive)"}, {"smiles": "Cc1cc(C(=O)N(Cc2ccccc2)C(C)C2CC2)c(Cl)cc1Cl", "note": "(stereo not given)", "inhibition": "-10.9% (inactive)"}, {"smiles": "c1ccc(Oc2ccc(Nc3nc(Nc4ccccn4)nc4c3ncn4-c3ccsc3)cc2)cc1", "inhibition": "2.53% (inactive)"}, {"smiles": "CC(C)(CO)Nc1ncnc(N)c1[N+](=O)[O-]", "inhibition": "50.6% (active)"}, {"smiles": "COc1ccccc1N1CCN(C(=O)CSc2nc3ccccc3c(=O)n2Cc2cccs2)CC1", "inhibition": "-7.66% (inactive)"}, {"smiles": "COc1cc(C(=O)NC(=S)Nc2ccccc2O)cc(OC)c1OC", "inhibition": "12% (inactive)"}, {"smiles": "COCCCNC(=O)/C(C#N)=C/c1cc(C)n(-c2cccc3ccccc23)c1C", "inhibition": "47.1% (active)"}, {"smiles": "COc1ccc(-c2nc3ncnc(NCCN4CCOCC4)c3[nH]2)cc1", "inhibition": "-0.6% (inactive)"}, {"smiles": "O=C1CCCN1CCCNc1cc(N2CCN(c3ccccn3)CC2)ncn1", "inhibition": "6.77% (inactive)"}, {"smiles": "CC/C(=N/Nc1nnc2c(n1)[nH]c1ccccc12)c1ccccc1", "inhibition": "0.16% (inactive)"}, {"smiles": "CC1CN(CCC(=O)N2CCCN(C3Cc4ccccc4C3)CC2)Cc2ccccc2O1", "note": "(stereo not given)", "inhibition": "-10.5% (inactive)"}, {"smiles": "COc1cc2c(cc1OC)C1CN3CCc4cc(OC)c(OC)cc4C3CN1CC2", "note": "(stereo not given)", "inhibition": "5.47% (inactive)"}, {"smiles": "CCc1ccc2oc(-c3ccc(NC(=O)c4ccccc4[N+](=O)[O-])cc3)nc2c1", "inhibition": "-50.9% (inactive)"}, {"smiles": "Cc1cc(C)n2cc(CN3CCc4ccccc4C3)nc2n1", "inhibition": "-0.09% (inactive)"}, {"smiles": "CCOC(=O)c1c(-c2ccc(Br)cc2)csc1NC(=O)COC", "inhibition": "-10.8% (inactive)"}, {"smiles": "COCCNc1nc(-c2ccc(C)cc2)ccc1C(=O)N1CCN(C)CC1", "inhibition": "-12% (inactive)"}, {"smiles": "N#C/C(=C\\c1cn(-c2ccccc2)nc1-c1ccc(Cl)cc1)C(N)=O", "inhibition": "2.99% (inactive)"}, {"smiles": "Cc1cc(C(=O)COC(=O)CCC(=O)c2cccs2)c(C)n1Cc1ccco1", "inhibition": "-6.67% (inactive)"}, {"smiles": "COc1ccccc1Nc1nc(-c2cc3cccc(OC)c3oc2=O)cs1", "inhibition": "58% (active)"}, {"smiles": "Cc1ccc(S(=O)(=O)NC(C)Cc2cccs2)cc1", "note": "(stereo not given)", "inhibition": "5.37% (inactive)"}, {"smiles": "CC(=O)N1CCc2cc(S(=O)(=O)NCCC(=O)O)ccc21", "inhibition": "0.75% (inactive)"}, {"smiles": "O=C(Nc1sc2c(c1C(=O)O)CCCC2)c1cc2ccccc2o1", "inhibition": "50.1% (active)"}, {"smiles": "CCCCn1c(N)c(N2CCOCC2)c(=O)[nH]c1=O", "inhibition": "2.71% (inactive)"}, {"smiles": "CCOc1ccc(CN2CCN(Cc3cc(OC)ccc3O)CC2)cc1", "inhibition": "3.2% (inactive)"}, {"smiles": "COc1ccc(CNc2nc(-c3ccccc3)nc3c2ncn3C(C)C)cc1", "inhibition": "-3.1% (inactive)"}, {"smiles": "COc1ccc(CCNc2nc(C)nc3sc(C)cc23)cc1OC", "inhibition": "41.7% (active)"}, {"smiles": "CC1CN(c2nc3c(c(=O)[nH]2)CCN(c2cnccn2)C3)CC(C)O1", "note": "(stereo not given)", "inhibition": "9.31% (inactive)"}, {"smiles": "COc1cc(C2C(C(=O)OC3CCCCC3)=C(C)NC3=C2C(=O)CC(c2ccccc2)C3)cc(Cl)c1O", "note": "(stereo not given)", "inhibition": "-1.53% (inactive)"}, {"smiles": "COc1ccc(NC(=O)CSc2nc3c(sc(=S)n3-c3ccccc3F)c(=O)n2-c2ccc(F)cc2)c(OC)c1", "inhibition": "15.7% (inactive)"}, {"smiles": "O=C1N=c2ccccc2=C1c1[nH]c(=S)n(-c2ccccc2)c1O", "inhibition": "-4.63% (inactive)"}, {"smiles": "O=C(Nc1nc(-c2ccc(F)cc2)cs1)c1ccc([N+](=O)[O-])cc1", "inhibition": "6.37% (inactive)"}, {"smiles": "CC(=O)Oc1c(C)cc(C)c2ccc(=O)[nH]c12", "inhibition": "-7.29% (inactive)"}, {"smiles": "CC(=O)Oc1ccc2occ(C(=O)c3ccc(C)cc3)c2c1", "inhibition": "41% (active)"}, {"smiles": "CCC(/C=C1\\Sc2ccc(-c3ccccc3)cc2N1CC)=C\\c1sc2ccc3ccccc3c2[n+]1CC", "inhibition": "21.8% (inactive)"}, {"smiles": "Cc1cc(C)cc(C(=O)NCC(=O)OCC(=O)NC(N)=O)c1", "inhibition": "1.58% (inactive)"}, {"smiles": "N#CC(C#N)=C1SCC(=O)N1c1ccc(F)cc1", "inhibition": "-0.92% (inactive)"}, {"smiles": "Cc1cccc(C)c1-n1c(N)c(C(=O)Nc2cccc(Cl)c2)sc1=S", "inhibition": "-13.7% (inactive)"}, {"smiles": "O=C(N/N=C/c1ccco1)c1cccc(F)c1", "inhibition": "-63.8% (inactive)"}, {"smiles": "Cc1cc(/C=C2\\C(=N)N3N=C(S(C)(=O)=O)SC3=NC2=O)c(C)n1-c1ccc(F)cc1", "inhibition": "4.07% (inactive)"}, {"smiles": "CCC(=O)N(CCO)Cc1cc2cc(CC)ccc2[nH]c1=O", "inhibition": "10.6% (inactive)"}, {"smiles": "CCCCOC(=O)c1cccc(NC(=O)COc2ccc(C)c(C)c2)c1", "inhibition": "-33.7% (inactive)"}, {"smiles": "N#Cc1ccc(-c2csc(NC(=O)c3cc([N+](=O)[O-])ccc3Cl)n2)cc1", "inhibition": "14% (inactive)"}, {"smiles": "Cc1cc(C)nc(NS(=O)(=O)c2ccc(N/C=C\\C(=O)c3cccs3)cc2)n1", "inhibition": "49.6% (active)"}, {"smiles": "CCOc1ccc(Nc2nc(Nc3ccc(C(C)=O)cc3)nc(C)c2[N+](=O)[O-])cc1", "inhibition": "6.26% (inactive)"}, {"smiles": "CCC1CCCCN1C(=O)c1sc2ncnc(N3CCN(c4ccc(OC)cc4)CC3)c2c1C", "note": "(stereo not given)", "inhibition": "7.77% (inactive)"}, {"smiles": "Cc1cc(-c2nc3cc(N)ccc3o2)ccc1Br", "inhibition": "1.99% (inactive)"}, {"smiles": "O=C1CCCN1CCCNc1nc(Nc2ccncn2)nc2c1ncn2-c1ccsc1", "inhibition": "50.5% (active)"}, {"smiles": "CC(=O)Nc1cccc(C(=O)N/N=C/c2c(O)ccc3ccccc23)c1", "inhibition": "14.8% (inactive)"}, {"smiles": "CCOc1cc(C#N)ccc1OCC(=O)Nc1ccc(C)cc1C", "inhibition": "15.8% (inactive)"}, {"smiles": "CCCOc1ccc(N2C(=O)CC(N(CCC34CC5CC(CC(C5)C3)C4)C(C)=O)C2=O)cc1", "note": "(stereo not given)", "inhibition": "1.87% (inactive)"}, {"smiles": "O=C(Cn1cnc2ccccc21)N/N=C/c1ccc(Cl)c(Cl)c1", "inhibition": "1.91% (inactive)"}, {"smiles": "CCOC(=O)C1CCCCN1Cc1cc(Br)ccc1O", "note": "(stereo not given)", "inhibition": "7.45% (inactive)"}, {"smiles": "CC(=O)N1c2ccc(NC(=O)c3ccccc3)cc2C(C)(c2ccc(C)cc2)CC1(C)C", "note": "(stereo not given)", "inhibition": "13.9% (inactive)"}, {"smiles": "Cc1cc(O)cc2c1C(=O)/C(=C/c1cc3ccccc3o1)O2", "inhibition": "71.4% (active)"}, {"smiles": "COc1c(C)cccc1C1=N/C(=C\\c2cccc([N+](=O)[O-])c2)C(=O)O1", "inhibition": "9.8% (inactive)"}, {"smiles": "FC(F)(F)c1cccc(CNc2nc(N3CCN(c4ccccn4)CC3)nc3c2ncn3-c2ccsc2)c1", "inhibition": "-7.69% (inactive)"}, {"smiles": "COc1cccc(-c2nn3c(=O)c4ccccc4nc3n2N)c1", "inhibition": "34.2% (active)"}, {"smiles": "Oc1ccc(-c2cnc3ccc(NC4CCOCC4)nn23)cc1", "inhibition": "-2.21% (inactive)"}, {"smiles": "Cc1ccc2c(c1)-c1c(cnn1CC(=O)NCCCN1CCCCCC1)CO2", "inhibition": "4.66% (inactive)"}, {"smiles": "COc1ccc(N2Cc3cccc(C(=O)NCC(OC)OC)c3C2=O)cc1", "inhibition": "-8.73% (inactive)"}, {"smiles": "COc1ccc(-n2nc3c(c2NC(=O)c2cc([N+](=O)[O-])ccc2Cl)CS(=O)C3)cc1", "note": "(stereo not given)", "inhibition": "41.9% (active)"}, {"smiles": "CN(CCC#N)C(=O)Cn1ncc2c1-c1ccccc1OC2", "inhibition": "4.76% (inactive)"}, {"smiles": "CCOc1ccc(C2C(C#N)=C(N)N(c3ccc(F)cc3)C3=C2C(=O)CCC3)cc1", "note": "(stereo not given)", "inhibition": "-0.96% (inactive)"}, {"smiles": "COc1ccc(/C=N/NC(=O)CNc2cccc3ccccc23)cc1Cl", "inhibition": "8.35% (inactive)"}, {"smiles": "Cc1nc(Oc2cc3sc(C)nc3c3sccc23)c2c3c(sc2n1)CCCC3", "inhibition": "4.62% (inactive)"}, {"smiles": "C=CCn1c(SCC(=O)N2CCCCCC2)nc2scc(-c3ccc(C)o3)c2c1=O", "inhibition": "-7.67% (inactive)"}, {"smiles": "Cc1ccccc1CN1CCN2C(=O)[C@H](Cc3ccc(O)cc3)NC(=O)[C@H]2C1", "inhibition": "0.18% (inactive)"}, {"smiles": "CCC(C)c1ccccc1NC(=O)CN(C)CC(=O)Nc1ccccc1SC", "note": "(stereo not given)", "inhibition": "36.5% (active)"}, {"smiles": "O=C1Nc2cc(C(=O)N3CCN(c4ccccn4)CC3)ccc2Nc2ccccc21", "inhibition": "11.1% (inactive)"}, {"smiles": "CCOc1ccc(-n2c(-c3ccc4c(c3)OCCO4)c[n+]3c2CCCCC3)cc1", "inhibition": "85.2% (active)"}, {"smiles": "CCCOc1ccc(/C(O)=C2/C(=O)C(=O)N(CCN(C)C)C2c2ccc(Cl)cc2)cc1C", "note": "(stereo not given)", "inhibition": "4.59% (inactive)"}, {"smiles": "CC(C)N(CC(=O)N1c2ccccc2CC1C)Cc1ccccc1", "note": "(stereo not given)", "inhibition": "-1.32% (inactive)"}, {"smiles": "CCCCN(CCCC)C(=O)Nc1nc2ccccc2[nH]1", "inhibition": "59.5% (active)"}, {"smiles": "CCOC(=O)c1c(NC(=O)CSc2nnc(CNC(=O)c3cc(OC)cc(OC)c3)n2-c2cccc(C)c2)sc2c1CCCC2", "inhibition": "3.65% (inactive)"}, {"smiles": "COc1ccccc1Nc1ncnc2c1cnn2-c1ccc(C)cc1", "inhibition": "-73% (inactive)"}, {"smiles": "O=C(COc1cc(Cl)ccc1Cl)NCc1ccco1", "inhibition": "-2.94% (inactive)"}, {"smiles": "C=CCn1c(SCC(=O)N2CCOCC2)nc2scc(-c3ccccc3Cl)c2c1=O", "inhibition": "49.9% (active)"}, {"smiles": "COCC1=C(C(=O)OC)C(c2ccc(Cl)cc2Cl)n2ncnc2N1", "note": "(stereo not given)", "inhibition": "-3.21% (inactive)"}, {"smiles": "Fc1cccc(-c2nnc3ccc4cc(C(F)(F)F)ccc4n23)c1", "inhibition": "-12.5% (inactive)"}, {"smiles": "COc1ccc(C2=NOC(C(=O)NCCc3ccccc3)C2)cc1OC", "note": "(stereo not given)", "inhibition": "-5.18% (inactive)"}, {"smiles": "CC1CCN(C(=O)c2c[nH]c3ccc(S(=O)(=O)N(C)c4ccc(C(C)C)cc4)cc3c2=O)CC1", "inhibition": "-1.81% (inactive)"}, {"smiles": "COc1cc(/C=C2/SC(N)=NC2=O)cc(OC)c1OC", "inhibition": "6.04% (inactive)"}, {"smiles": "CCN(CC)C(=O)c1cc(-c2ccc(O)cc2)on1", "inhibition": "-1.47% (inactive)"}, {"smiles": "Cc1ccc2c(c1)C(=O)c1cc3ccccc3nc1-2", "inhibition": "-59.4% (inactive)"}, {"smiles": "COc1ccccc1NC(=O)Cn1ccc2ccccc2c1=O", "inhibition": "-0.57% (inactive)"}, {"smiles": "CCCNc1ccc2ncc(-c3cccc(OC)c3)n2n1", "inhibition": "59.2% (active)"}]}]}
